According to article PMC5540273 (PLoS ONE, 2017):

How the values were obtained:
Conditions in all cases: concentration: 1 μM,replicates: in singlicate; n = 1
CAMK1 = system: CAMK1
CAMK2A = system: CAMK2A
CAMK2B = system: CAMK2B
CAMK2D = system: CAMK2D
CAMK2G = system: CAMK2G
CAMK4 = system: CAMK4
CAMKK1 = system: CAMKK1
CAMKK2 = system: CAMKK2
CASK = system: CASK
CDC2L1 = system: T1, CDC2L1
T1 construct: gene CDK11B

CDC2L2 = system: CDC2L2
CDC2L5 = system: T2, CDC2L5
T2 construct: gene CDK13

CDK11 = system: T3, CDK11
T3 construct: gene CDK19

CDK2 = system: CDK2
CDK3 = system: CDK3
CDK4-cyclinD1 = system: CDK4-cyclinD1
CDK4-cyclinD3 = system: CDK4-cyclinD3
CDK4 = system: CDK4
CDK5 = system: CDK5
CDK7 = system: CDK7
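Also: KINOMEscan kinase panel screen.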

| Structure (SMILES) | %Inh (CAMK1) [%] | %Inh (CAMK2A) [%] | %Inh (CAMK2B) [%] | %Inh (CAMK2D) [%] | %Inh (CAMK2G) [%] | %Inh (CAMK4) [%] | %Inh (CAMKK1) [%] | %Inh (CAMKK2) [%] | %Inh (CASK) [%] | %Inh (CDC2L1) [%] | %Inh (CDC2L2) [%] | %Inh (CDC2L5) [%] | %Inh (CDK11) [%] | %Inh (CDK2) [%] | %Inh (CDK3) [%] | %Inh (CDK4-cyclinD1) [%] | %Inh (CDK4-cyclinD3) [%] | %Inh (CDK4) [%] | %Inh (CDK5) [%] | %Inh (CDK7) [%] |
| --- | --- | --- | --- | --- | --- | --- | --- | --- | --- | --- | --- | --- | --- | --- | --- | --- | --- | --- | --- | --- |
| CN(c1ccccc1CNc1nc(Nc2ccc3c(c2)CC(=O)N3)ncc1C(F)(F)F)S(C)(=O)=O | 0 | 22 | 18 | 0 | 59 | 0 | 58 | 64 | 0 | 0 | 0 | 0 | 0 | 58 | 55 | 0 | 34 | 0 | 83 | 67 |
| Cl.c1ccc(Oc2ccc(Nc3ccnc4cc(-c5ccc(CN6CCNCC6)o5)ccc34)cc2)nc1 [GW567142] | 29 | 0 | 0 | 3 | 0 | 0 | 0 | 0 | 0 | 0 | 16 | 0 | 10 | 0 | 0 | 0 | 0 | 14 | 0 | 52 |
| CCCC(=O)Nc1n[nH]c2ncccc12 [SB-601436] | 0 | 13 | 0 | 0 | 0 | 0 | 0 | 0 | 0 | 0 | 0 | 0 | 0 | 0 | 1 | 0 | 0 | 0 | 0 | 0 |
| COc1cccc(C2=C(Nc3cccc(Cl)c3)C(=O)NC2=O)c1 [SB-341556] | 1 | 22 | 0 | 14 | 27 | 0 | 3 | 4 | 43 | 0 | 0 | 0 | 0 | 7 | 4 | 0 | 14 | 0 | 0 | 14 |
| O=c1[nH]cc(-c2ccc(O)cc2)c2sc(-c3ccncc3)cc12 [GSK1033723] | 6 | 0 | 0 | 4 | 29 | 0 | 15 | 15 | 15 | 0 | 12 | 0 | 0 | 0 | 1 | 0 | 0 | 31 | 0 | 0 |
| CS(=O)c1ccc(-c2coc3ccc(-c4n[nH]c(=O)o4)cc23)cc1 (centres unmarked) | 0 | 5 | 16 | 6 | 3 | 0 | 7 | 12 | 26 | 0 | 0 | 36 | 96.9 | 0 | 4 | 0 | 0 | 10 | 0 | 38 |
| CSc1nccc(-c2c(-c3ccc(F)cc3)ncn2CCCN2CCOCC2)n1.Cl [SB-217146] | 6 | 0 | 0 | 0 | 0 | 0 | 0 | 0 | 0 | 0 | 0 | 0 | 0 | 0 | 0 | 0 | 0 | 16 | 0 | 12 |
| O=C1NCCc2[nH]c(-c3ccncc3)cc21 | 13 | 9 | 10 | 0 | 0 | 0 | 0 | 0 | 0 | 0 | 0 | 38 | 22 | 1 | 13 | 21 | 36 | 27 | 29 | 71 |
| O=C(Nc1cccc(Oc2ccc3nccn3n2)c1)Nc1cccc(C(F)(F)F)c1 | 5 | 0 | 0 | 0 | 0 | 0 | 5 | 0 | 26 | 1 | 6 | 13 | 98.7 | 0 | 32 | 33 | 0 | 0 | 0 | 0 |
| CN1CCN(CCCNc2nccc(-c3c(-c4ccc(F)cc4)nn4cc(C(N)=O)ccc34)n2)CC1 [GW622475] | 31 | 0 | 0 | 21 | 37 | 0 | 11 | 30 | 3 | 6 | 17 | 0 | 40 | 0 | 18 | 0 | 0 | 20 | 0 | 0 |
